Assay outcomes deposited in PubChem by Broad Institute.
Hits are enriched below; roughly 8.1% of the tested compounds scored in any of these assays.
PD-1 reverse act: activators reversing PD-1 mediated T-cell inhibition; primary human CD4 T cells, PD-L1 beads, CellTiter-Glo 96 h; activation, % (no concentration beside the values); 29,000 tested, under 10 active; AID 2316; call rule not given here;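 also: 0% = median vehicle wells and 100% = positive control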
NOMO-1 viab: STK33 inhibitor candidate reducing NOMO-1 cell viability; NOMO-1 AML viability, CellTiter-Glo luminescence, 72 h; inhibition, % (no concentration beside the values); 7.5% of 37,000 active; in the data active = inhibition above about 80%; inconclusive = no clear call, values can overlap the other calls
MITF inh: blocks MITF activity | TRPM1 promoter luciferase, luminescence, 24 h | inhibition, % (test concentration not listed) | 0.28% of 37,000 active; in the data active = inhibition above about 85%; inconclusive = no clear call, values can overlap the other calls; inactive = below about 68%;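 also: human melanocyte line stably carrying TRPM1 promoter luciferase reporter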
Hedgehog inh: blocks Sonic Hedgehog signaling; 2.1% of 22,000 active; inhibition, % (test concentration not listed); Shh-LIGHT2 Gli-luciferase reporter, 30 h; AID 2313;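 active = mean inhibition across valid replicates above about 65%, limit read from the data; inconclusive = mean under the limit, yet half or more replicates past it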;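 also: pathway switched on by Shh-conditioned medium diluted 1 in 25 in low serum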
An asterisk follows results filed as active; ? = inconclusive; nt = no result given.

SMILES | PD-1 reverse act | NOMO-1 viab | MITF inh | Hedgehog inh
C=C1C(=O)O[C@H]2[C@H]1[C@H](O)CC(=C)[C@@H]1CC(=O)C(C)[C@H]21 (stereo not given in full) | -7 | 118* | 40 | -18
Cc1cccc(C)c1NC(=O)CN(c1ccc(Cl)c(C(F)(F)F)c1)S(C)(=O)=O | -3 | -7 | 9 | nt
COc1cc(N)c(Cl)cc1C(=O)O | 1 | 25 | 11 | nt
CC[C@]12CCCN3CCc4c(n(c5ccccc45)C(=O)C1)[C@@H]32 | 4 | 112* | -3 | -1
C[C@H](CO)N1C[C@H](C)[C@@H](CN(C)Cc2ccc(-c3ccccc3)cc2)Oc2c(NC(=O)C3CC3)cccc2C1=O | nt | 89* | 37 | 31
COc1ccccc1-c1cc(C(F)(F)F)nc(S(=O)(=O)CCCC(=O)N2CCOCC2)n1 | -16 | 136* | 60 | nt
CCc1ccc(C(=O)Oc2ccc(C#N)cc2)cc1 | 1 | 69 | -5 | nt
CNc1cc2ncnc(Nc3cccc(Br)c3)c2cc1N | 6 | 97* | -5 | 57
C=CC(C)(CC/C=C(\C)C(O)CC=C(C)C)OC1OC(CO)C(O)C(O)C1O (stereo not given) | nt | nt | nt | 78*
COC(=O)c1c(NC(=O)C2CC(=O)NN2Cc2ccccc2)sc2c1CCC2 (stereo not given) | -7 | 44 | 17 | nt
C[C@H]1CN([C@@H](C)CO)C(=O)c2cc(NC(=O)Nc3ccc(C(F)(F)F)cc3)ccc2O[C@H]1CN(C)Cc1ccccc1 | -3 | 103* | 30 | nt
CC(=O)Oc1ccc2occ(C(=O)CCN(C)C)c2c1 | -5 | 140* | 0 | 21
C[C@@H]1CN([C@@H](C)CO)C(=O)c2cccc(NC(=O)CCCCCC(=O)Nc3ccccc3N)c2O[C@H]1CN(C)Cc1ccccc1 | -2 | 122* | 61 | nt
C[C@H](CO)N1C[C@H](C)[C@H](CN(C)Cc2ccc(C(F)(F)F)cc2)Oc2c(NC(=O)C3CCCCC3)cccc2C1=O | nt | 59 | 15 | 0
C=C1C(=O)O[C@@H]2C[C@@]3(C)[C@@H](O)C[C@@H](O)C(=C)[C@@H]3C[C@H]12 | -4 | 83* | 26 | 38
C[C@H](CO)N1C[C@H](C)[C@@H](CN(C)CC2CC2)Oc2c(NC(=O)Nc3ccc(C(F)(F)F)cc3)cccc2C1=O | -2 | 99* | -7 | 0
CCc1ccccc1NC(=O)CSc1nc2ccc(C(=O)c3ccccc3)cc2[nH]1 | 1 | 12 | 21 | nt
COc1ccc(CN(C)C[C@@H]2Oc3c(NC(=O)C4CCCCC4)cccc3C(=O)N([C@@H](C)CO)C[C@H]2C)cc1 | -7 | 98* | 19 | 12
C[C@H](CO)N1C[C@H](C)[C@H](CN(C)Cc2ccc(C(=O)Nc3ccccc3N)cc2)Oc2ccc(NC(=O)CCC(F)(F)F)cc2CC1=O | -7 | 141* | 24 | nt
COc1cccc(S(=O)(=O)N2CCCC2C(=O)O)c1 (stereo not given) | 1 | 6 | -17 | nt
COC(=O)c1c(-c2ccc(Br)cc2)csc1NC(=O)C1CCCCC1C(=O)O (stereo not given) | 0 | 13 | -58 | nt
C[C@@H]1CN([C@@H](C)CO)C(=O)c2cccc(NC(=O)C3CCCCC3)c2O[C@H]1CN(C)Cc1ccc(-c2ccccc2)cc1 | -4 | 81* | 61 | 12
C[C@H]1CN([C@@H](C)CO)C(=O)c2cc(NC(=O)Nc3ccc(F)cc3)ccc2O[C@@H]1CN(C)S(=O)(=O)c1cccs1 | -2 | 25 | -14 | 16
CCc1cccc(CC)c1NC(=O)Cn1cnc2ccccc2c1=O | 0 | 6 | 8 | nt
C[C@@H]1CN([C@@H](C)CO)C(=O)c2cccc(NC(=O)NC3CCCCC3)c2O[C@@H]1CN(C)Cc1ccc(Cl)c(Cl)c1 | -2 | 100* | 0 | -16
SMILES | PD-1 reverse act | NOMO-1 viab | MITF inh | Hedgehog inh
O=C(Oc1ccc(N(Cc2cccs2)C2=NS(=O)(=O)c3ccccc32)cc1)c1ccccc1 | 1 | 35 | -1 | -39
N#Cc1c(C(F)(F)F)cc(-c2ccccc2)nc1SCCC(=O)Nc1ccccc1 | -1 | 26 | 29 | nt
CCOC(=O)c1c(CSc2cccc3cccnc23)nc2c3ccccc3ccn12 | -3 | 68 | 5 | nt
O=C(CSc1nnc(-c2ccc(Cl)cc2)o1)Nc1cc(C(F)(F)F)ccc1Cl | nt | 6 | 7 | nt
Cc1ccc(Oc2ccc(NC(=O)CCCC(=O)O)cc2)cc1C | 3 | -13 | -30 | nt
C[C@@]12C[C@@H](c3ccoc3)OC(=O)[C@H]1CC[C@@]1(C)C(C(=O)O)=CCC[C@@H]21 | nt | nt | nt | -2
C[C@H]1CN([C@@H](C)CO)C(=O)c2cc(NS(=O)(=O)c3ccc(Cl)cc3)ccc2O[C@@H]1CN(C)Cc1ccc(-c2ccccc2)cc1 | nt | 38 | -4 | nt
C[C@H](CO)N1C[C@H](C)[C@H](CN(C)Cc2ccc(-c3ccccc3)cc2)Oc2ccc(NS(=O)(=O)c3ccc(F)cc3)cc2CC1=O | 3 | 95* | 0 | -8
CSc1ccc(/C=N/n2nnnc2Nc2ccccc2)cc1 | -2 | 95* | 4 | 44
C=C1CCC2C(C(=O)O)=COC(O[C@@H]3O[C@H](CO)[C@@H](O)[C@H](O)[C@H]3O)C12 (stereo not given in full) | 1 | 3 | 3 | -26
C[C@H](CO)N1C[C@H](C)[C@H](CN(C)Cc2ccccc2)Oc2ccc(NC(=O)Nc3ccc(C(F)(F)F)cc3)cc2C1=O | -5 | 91* | 14 | nt
C[C@@H]1CN([C@@H](C)CO)C(=O)c2cccc(NC(=O)Nc3ccc(C(F)(F)F)cc3)c2O[C@H]1CN(C)C(=O)Nc1ccc2c(c1)OCO2 | nt | 89* | 34 | -67
Fc1cccc(Cl)c1CSc1ccccc1C1=NCCCN1 | 2 | 15 | 13 | -5
C=C1CC/C=C(/C(=O)O)C[C@H](O)C2C1CC2(C)C (stereo not given in full) | 1 | 6 | -5 | 6
Cc1ccc(S(=O)(=O)Nc2ccc3c(c2)CC(=O)N([C@@H](C)CO)C[C@H](C)[C@H](CN(C)Cc2ccc(-c4ccccc4)cc2)O3)cc1 | nt | 49 | 26 | -8
C[C@@H]1CCCCO[C@@H](CN(C)S(=O)(=O)c2ccc(Cl)cc2)[C@@H](C)CN([C@H](C)CO)C(=O)c2cc(NS(=O)(=O)c3ccc(Cl)cc3)ccc2O1 | nt | 91* | 53 | 71*
COc1ccc(Cl)cc1NC(=S)NCCCn1nc(C)c(Br)c1C | -3 | 1 | 16 | nt
